This is an account of results in the supplement of paper PMC8728848.

Only a selection was taken, and the strongest signals are over-represented in it overall.

What all share (assay): glycan array binding signal (z-score within array); higher = stronger binding
What all share (settings): glycan notation: IUPAC condensed, linker removed

Assay [1] has as its target Fuc(a1-2)Gal(b1-3)GalNAc(b1-4)[Neu5Ac(a2-3)]Gal(b1-4)Glc. In outline:
(§1)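 From the Consortium for Functional Glycomics database, 3228 arrays were curated, keeping only those whose protein sequence was available. Binding is given as a within-array Z-score averaged across arrays sharing a protein sequence and across linkers. Negative Z-scores can be read as non-binding.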

In assay [2] the target is Fuc(a1-2)Gal(b1-3)GlcNAc6S. Put shortly: as §1
Assay [3] has as its target Fuc(a1-2)Gal(b1-3)[Fuc(a1-4)]GlcNAc(b1-3)[Fuc(a1-3)[Gal(b1-4)]GlcNAc(b1-6)]Gal(b1-4)Glc. In outline:
as §1

The target in a further assay is Fuc(a1-2)Gal(b1-4)Glc6S. In outline: as §1
In another assay the target is Fuc(a1-2)Gal(b1-4)GlcNAc. In outline:
as §1

The target of assay [4] is Fuc(a1-2)Gal(b1-4)GlcNAc(b1-2)Man(a1-3)[Fuc(a1-2)Gal(b1-4)GlcNAc(b1-2)Man(a1-6)]Man(b1-4)GlcNAc(b1-4)[Fuc(a1-6)]GlcNAc. In outline: as §1
For assay [5], the target named is Fuc(a1-2)Gal(b1-4)GlcNAc(b1-3)Gal(b1-4)GlcNAc. Put shortly: as §1
For assay [6], the target named is Fuc(a1-2)Gal(b1-4)[Fuc(a1-3)]GlcNAc(b1-3)GalNAc. In outline: as §1
The target in assay [7] is Fuc(a1-2)[Gal(a1-3)]Gal(b1-4)[Fuc(a1-3)]Glc. Put shortly: as §1
In assay [8] the target is Fuc(a1-2)[GalNAc(a1-3)]Gal(b1-4)Glc. In outline:
as §1

The target of assay [9] is Fuc(a1-2)[GalNAc(a1-3)]Gal(b1-4)GlcNAc(b1-2)Man(a1-3)[Fuc(a1-2)[GalNAc(a1-3)]Gal(b1-4)GlcNAc(b1-2)Man(a1-6)]Man(b1-4)GlcNAc(b1-4)[Fuc(a1-6)]GlcNAc. Put shortly: as §1
Assay [10] has as its target Fuc(a1-2)[GalNAc(a1-3)]Gal(b1-4)GlcNAc(b1-6)GalNAc. In outline: as §1
In assay [11] the target is Fuc(a1-2)[GalNAc(a1-3)]Gal(b1-4)[Fuc(a1-3)]GlcNAc. Put shortly:
as §1

Assay [12] concerns the target Fuc(a1-2)[GalNAc(a1-3)]Gal(b1-4)[Fuc(a1-3)]GlcNAc(b1-3)GalNAc. Put shortly: as §1
The target in assay [13] is Fuc(a1-3)[Gal(b1-4)]GlcNAc(b1-2)Man(a1-3)[Fuc(a1-3)[Gal(b1-4)]GlcNAc(b1-2)Man(a1-6)]Man(b1-4)GlcNAc(b1-4)[Fuc(a1-6)]GlcNAc. Put shortly:
as §1

Assay [14] has as its target Fuc(a1-3)[Gal(b1-4)]GlcNAc(b1-3)Gal(b1-4)[Fuc(a1-3)]GlcNAc(b1-3)Gal(b1-4)[Fuc(a1-3)]GlcNAc. In outline: as §1
The target in assay [15] is Fuc(a1-3)[Gal(b1-4)]GlcNAc6S. In outline: as §1
The target in assay [16] is Gal(a1-3)Gal(b1-4)[Fuc(a1-3)]GlcNAc(b1-2)Man(a1-3)[Gal(a1-3)Gal(b1-4)[Fuc(a1-3)]GlcNAc(b1-2)Man(a1-6)]Man(b1-4)GlcNAc(b1-4)GlcNAc. Put shortly:
as §1

In assay [17] the target is Gal(a1-4)Gal(b1-4)GlcNAc(b1-2)Man(a1-3)[Gal(a1-4)Gal(b1-4)GlcNAc(b1-2)Man(a1-6)]Man(b1-4)GlcNAc(b1-4)GlcNAc. In outline:
as §1

In assay [18] the target is Gal(b1-3)GlcNAc(b1-2)[Gal(b1-3)GlcNAc(b1-6)]Man(a1-6)[Gal(b1-3)GlcNAc(b1-2)Man(a1-3)]Man(b1-4)GlcNAc(b1-4)GlcNAc. In outline: as §1
In assay [19] the target is Gal(b1-3)GlcNAc(b1-3)Gal(b1-4)[Fuc(a1-3)]GlcNAc. In outline: as §1
For assay [20], the target named is Gal(b1-3)GlcNAc(b1-6)Gal(b1-4)GlcNAc. In outline:
as §1

In assay [21] the target is Gal(b1-4)GlcNAc(b1-2)Man(a1-3)[Gal(b1-4)GlcNAc(b1-2)Man(a1-6)][GlcNAc(b1-4)]Man(b1-4)GlcNAc(b1-4)[Fuc(a1-6)]GlcNAc. In outline: as §1
The target of assay [22] is Gal(b1-4)GlcNAc(b1-3)Gal(b1-4)GlcNAc(b1-2)[Gal(b1-4)GlcNAc(b1-3)Gal(b1-4)GlcNAc(b1-6)]Man(a1-6)[Gal(b1-4)GlcNAc(b1-3)Gal(b1-4)GlcNAc(b1-2)Man(a1-3)]Man(b1-4)GlcNAc(b1-4)GlcNAc. Put shortly: as §1

B1: GS7807H-bfa-490-18-490 (Bacteroides fragilis) (protein)
chain: GNLEEMNIDPDNATQTHPKLLLTQICMNAFKRGTDGMYATKKVIQADGESADQYYKWTRGSFGYYDNLRNVQKMGEEAERVNAPVYTALTKFFRAYYFYELTLRFGDIPYSQALKGEKEEIYTPEYDAQEDVFAGILQELREADEILANDASVIDGDIIYNGNSTQWRKLINSFRLKVLMTLSNHTTVGNINIASEFKNIATNSPLMNSLADNGQLVYLDQQGNRYPQFNAQWSGYYMDDTFIQRMRERRDPRLFIFSAQTNKGKTEGKPIDDFSSYEGGDPAAPYSDAIIKVSEGTISPINDRFRTDPIVEPTMLMGYAELQQILAEAVVRGWISGNAQTYYEKGIRASFSFYETHAKDYAGYLNENAVAQYLKEPLVDFTQASGTEEQIERIIMQKYLVTFYQGNWDSFYEQLRTGYPDFRRPAGTEIPKRWMYPQGEYDNNGTNVETAITRQFGAGNDKINQATWWQKKS
B1: the “glycan array binding signal (z-score)” value was -0.424 in [1]; 0.079 in assay [2]; -0.223 in assay [3]; -0.448 with Fuc(a1-2)Gal(b1-4)Glc6S; -0.024 in the assay with Fuc(a1-2)Gal(b1-4)GlcNAc; 2.33 in assay [4]. The “glycan array binding signal (z-score)” value in [5] is -0.786; in [6] it was 0.672; in [7], -0.426; in assay [8], -0.704; in [9], 0.217; in assay [10] it was -0.479. For the same molecule, the “glycan array binding signal (z-score)” value in [11] is 0.449; in assay [12] it was 0.984; in assay [13], 1.38; in [14] it was 0.166; in [15] it was -0.707; in assay [16], 1.36. In addition, the “glycan array binding signal (z-score)” value in [17] was 6.27; in assay [18], 2.29; in [19], 0.374; in assay [20], 9.32; in [21], -0.8; in assay [22] it was 11.2.
